Among the test systems are DU-145 prostate; K-562 leukemia; MALME-3M melanoma; MDA-MB-231 breast; RXF 393 renal; SF-268 CNS; SF-295 CNS; SF-539 CNS; UACC-257 melanoma; M14 melanoma; HCT-15 colon; HT29 colon; SNB-75 CNS; SNB-19 CNS; U251 CNS; PC-3 prostate; SK-MEL-5 melanoma; UACC-62 melanoma; LOX IMVI melanoma; SK-MEL-28 melanoma.
What all share (test): NCI-60 one-dose screen, 48 h (100 = growth as untreated, 0 = no growth, -100 = all killed)
What all share (conditions): 10 µM unless noted

About 83,000 compounds went through this panel and 20% of them were active in at least one assay; those are over-represented in the sample as a whole.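 Values shown are percent growth following 48 h exposure of cells in 96-well plates to a single concentration of compound; below 10 was considered active.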 Unmarked numbers belong to inactive results. Active and inactive are the calls of the source.

With `Clc1c(Cl)[n+](Cc2ccc3ccccc3c2)cn1Cc1ccc2ccccc2c1`, the growth with DU-145 prostate was 32.6%; with K-562 leukemia, -3.01% (active); in the assay on MALME-3M melanoma, -14.1% (active); with MDA-MB-231 breast, 7.04% (active); with RXF 393 renal, -7.52% (active); in the assay on SF-268 CNS, 20.8%. For the same molecule, the growth in the assay with SF-295 CNS was 45.6%; in the assay with SF-539 CNS, 58.6%; in the assay with UACC-257 melanoma it was -37.7% (active); in the assay with M14 melanoma, -31.9% (active); in the assay on HCT-15 colon it was 75.1%; in the assay on HT29 colon, -69.4% (active). The growth in the assay with SNB-75 CNS was 10.3%; in the assay with SNB-19 CNS, 26.8%; with U251 CNS, -82.6% (active); in the assay with PC-3 prostate, 3.79% (active); in the assay with SK-MEL-5 melanoma it was -79.7% (active); in the assay with UACC-62 melanoma, -42.8% (active). The growth was -21.4% (active) in the assay with LOX IMVI melanoma and 16.1% in the assay with SK-MEL-28 melanoma.
Consider `O=S(=O)(NCCCNc1nccc(-c2c(-c3cccc(F)c3)nc3occn23)n1)c1ccc(F)cc1`, for which the growth in the assay on DU-145 prostate is 55.9%; in the assay on K-562 leukemia it was 13%; in the assay on MALME-3M melanoma, 43.6%; with MDA-MB-231 breast, 60.9%; in the assay with RXF 393 renal, 63.6%; with SF-268 CNS it was 44.5%. Moreover, the growth with SF-295 CNS is 89.5%; with SF-539 CNS it was 87%; in the assay with UACC-257 melanoma it was 43.6%; in the assay on M14 melanoma it was 35.7%; with HCT-15 colon, 58.3%; in the assay on HT29 colon, 21.9%. Besides, the growth in the assay on SNB-75 CNS is 73.5%; with SNB-19 CNS, 84.9%; in the assay on U251 CNS, 56.1%; in the assay on PC-3 prostate it was 29.4%; in the assay on SK-MEL-5 melanoma, 32.7%; in the assay with UACC-62 melanoma, 26.5%. Also, the growth with LOX IMVI melanoma is 44.7%; with SK-MEL-28 melanoma, 64.2%.
`Cc1ccc(S(=O)(=O)c2nc(-c3ccccc3)oc2Sc2nc3ccccc3s2)cc1`: the growth in the assay with DU-145 prostate is 100%; in the assay on K-562 leukemia, 42.9%; in the assay on MALME-3M melanoma, 66.4%; in the assay on MDA-MB-231 breast, 75.3%; with RXF 393 renal, 77.3%; with SF-268 CNS, 58.3%. Also, the growth in the assay with SF-295 CNS was 92.1%; in the assay with SF-539 CNS, 93.3%; in the assay on UACC-257 melanoma, 101%; in the assay on M14 melanoma, 13.4%; with HCT-15 colon it was 44.8%; in the assay on HT29 colon it was 94.2%. In addition, the growth is 70.8% in the assay on SNB-75 CNS; 100% in the assay on SNB-19 CNS; 90.5% in the assay with U251 CNS; 97.2% in the assay on PC-3 prostate; 53.3% in the assay with SK-MEL-5 melanoma; 80.3% in the assay on UACC-62 melanoma. In addition, the growth was 24.6% in the assay on LOX IMVI melanoma and 109% in the assay with SK-MEL-28 melanoma.
`COc1cc(C(=O)n2nc(N3CCOCC3)c3cc(-n4cccc4)ccc32)cc(OC)c1OC`: the growth was 61.2% with DU-145 prostate; 52.4% in the assay on K-562 leukemia; 87.1% with MALME-3M melanoma; 54.9% in the assay on MDA-MB-231 breast; -9.27% (active) in the assay with RXF 393 renal; 76.8% in the assay on SF-268 CNS. For the same molecule, the growth is 71.8% in the assay with SF-295 CNS; 79.9% with SF-539 CNS; 103% in the assay with UACC-257 melanoma; 52.7% in the assay on M14 melanoma; 17.6% in the assay on HCT-15 colon; 62.4% in the assay on HT29 colon. Further, the growth in the assay with SNB-75 CNS is 49.8%; in the assay with SNB-19 CNS it was 75.2%; with U251 CNS, 68.7%; in the assay with PC-3 prostate, 38%; in the assay on SK-MEL-5 melanoma, 64.3%; with UACC-62 melanoma it was 73.1%. For the same molecule, the growth was 88.7% in the assay on LOX IMVI melanoma and 72.7% in the assay with SK-MEL-28 melanoma.
`O=C(Cn1nnc2ccccc21)N/N=C/c1c[nH]c2ccccc12`: the growth with DU-145 prostate was 81%; with K-562 leukemia it was 15.2%; in the assay on MALME-3M melanoma, 61%; in the assay on MDA-MB-231 breast, 52%; with RXF 393 renal, 66.5%; with SF-268 CNS it was 57.5%. Further, the growth in the assay on SF-295 CNS is 44.3%; with SF-539 CNS, 51.9%; with UACC-257 melanoma, 65.3%; in the assay with M14 melanoma it was 19.7%; in the assay on HCT-15 colon, 33.3%; in the assay with HT29 colon, 13.1%. Moreover, the growth with SNB-75 CNS was 33.5%; in the assay on SNB-19 CNS, 41.3%; in the assay with U251 CNS it was 39.5%; in the assay on PC-3 prostate, 61.7%; in the assay on SK-MEL-5 melanoma it was 28.4%; with UACC-62 melanoma, 23%. The growth in the assay on LOX IMVI melanoma was 46.1%; in the assay on SK-MEL-28 melanoma, 72.5%.
For the molecule `CC(=O)O[C@H]1C[C@@H]2C(C)(C)C(=O)CC[C@@]2(C)c2ccc(C(C)C)cc21`, the growth is 102% with DU-145 prostate; 104% in the assay on K-562 leukemia; 109% with MALME-3M melanoma; 104% with MDA-MB-231 breast; 121% with RXF 393 renal; 95.8% in the assay on SF-268 CNS. Also, the growth is 100% in the assay with SF-295 CNS; 110% with SF-539 CNS; 107% with UACC-257 melanoma; 104% in the assay with M14 melanoma; 105% with HCT-15 colon; 111% with HT29 colon. In addition, the growth is 100% with SNB-75 CNS; 102% in the assay on SNB-19 CNS; 97.7% with U251 CNS; 100% with PC-3 prostate; 103% in the assay with SK-MEL-5 melanoma; 101% in the assay with UACC-62 melanoma. The figures for the growth with LOX IMVI melanoma and with SK-MEL-28 melanoma were 105% and 121%, respectively.
Regarding `Cc1cn(-c2cc(NC(=O)c3cncc(C#Cc4c(N)ncc5ccc(F)cc45)c3)cc(C(F)(F)F)c2)cn1`, the growth with DU-145 prostate is 70.5%; with K-562 leukemia it was 3.34% (active); in the assay with MALME-3M melanoma, 21.5%; in the assay on MDA-MB-231 breast it was 27.1%; with RXF 393 renal, 62.7%; in the assay on SF-268 CNS, 64.6%. Besides, the growth with SF-295 CNS was 85.2%; in the assay with SF-539 CNS, 51.5%; in the assay with UACC-257 melanoma it was 52.9%; in the assay on M14 melanoma, 26.6%; in the assay with HCT-15 colon, 49.9%; with HT29 colon, 8.94% (active). Moreover, the growth with SNB-75 CNS was 76.8%; in the assay on SNB-19 CNS, 91.9%; with U251 CNS, 80.4%; with PC-3 prostate it was 71.7%; in the assay on SK-MEL-5 melanoma, 27.4%; in the assay on UACC-62 melanoma it was 33.8%. In addition, the figures for the growth in the assay with LOX IMVI melanoma and with SK-MEL-28 melanoma were 23% and 42.4%, respectively.

The values above are taken from PubChem BioAssay (NCI).
